# Hits are enriched below; roughly 12% of the tested compounds scored in any of these assays.
# G9a block: blocks human histone lysine methyltransferase G9a; Potency, µM (top dose mostly 102 µM), for inactives: at the top dose activity, negative = inhibition, hits mostly inhibitors; G9a H3K9 monomethylation, AlphaScreen, 2 h; 350,000 tested, 8.8% active; AID 504332; also: % is scaled to controls: 0 for no effect and ±100 for the full control effect; nearly all actives have a fitted effect of over 75% in size
#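 Chemiluminescent proximity detection of H3K9 monomethylation, read after 10 min bead incubation in the dark. Reaction: 20 nM G9a, 500 nM biotin-H3K9 peptide, 20 uM SAM cofactor, 2 h, room temperature, following 15 min enzyme-compound preincubation.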
# JMJD2A Tudor inh: JMJD2A Tudor domain (human) inhibition; AID 504339; O75164; 390,000 tested, 4.4% active; Potency, µM (titrated, usually from 114 µM), for inactives: at the highest dose activity change, negative = inhibition, most hits filed as inhibitors; AlphaScreen JMJD2A-Tudor / H3K4me3 peptide binding; also: % is scaled to controls: 0 for no effect and ±100 for the full control effect; nearly all actives have a fitted effect of over 50% in size
# BAZ2B inh: BAZ2B (human) inhibition | AlphaScreen BAZ2B-H3K14Ac peptide displacement | AID 504333 | 360,000 tested, 4.4% active | Potency, µM (top dose mostly 114 µM), for the others: at the top dose activity change, negative = inhibition, hits mostly inhibitors | Q9UIF8; also: % is scaled to controls: 0 for no effect and ±100 for the full control effect; nearly all actives have a fitted effect of over 60% in size
# Target sequence (Q9UIF8 whole entry, looked up): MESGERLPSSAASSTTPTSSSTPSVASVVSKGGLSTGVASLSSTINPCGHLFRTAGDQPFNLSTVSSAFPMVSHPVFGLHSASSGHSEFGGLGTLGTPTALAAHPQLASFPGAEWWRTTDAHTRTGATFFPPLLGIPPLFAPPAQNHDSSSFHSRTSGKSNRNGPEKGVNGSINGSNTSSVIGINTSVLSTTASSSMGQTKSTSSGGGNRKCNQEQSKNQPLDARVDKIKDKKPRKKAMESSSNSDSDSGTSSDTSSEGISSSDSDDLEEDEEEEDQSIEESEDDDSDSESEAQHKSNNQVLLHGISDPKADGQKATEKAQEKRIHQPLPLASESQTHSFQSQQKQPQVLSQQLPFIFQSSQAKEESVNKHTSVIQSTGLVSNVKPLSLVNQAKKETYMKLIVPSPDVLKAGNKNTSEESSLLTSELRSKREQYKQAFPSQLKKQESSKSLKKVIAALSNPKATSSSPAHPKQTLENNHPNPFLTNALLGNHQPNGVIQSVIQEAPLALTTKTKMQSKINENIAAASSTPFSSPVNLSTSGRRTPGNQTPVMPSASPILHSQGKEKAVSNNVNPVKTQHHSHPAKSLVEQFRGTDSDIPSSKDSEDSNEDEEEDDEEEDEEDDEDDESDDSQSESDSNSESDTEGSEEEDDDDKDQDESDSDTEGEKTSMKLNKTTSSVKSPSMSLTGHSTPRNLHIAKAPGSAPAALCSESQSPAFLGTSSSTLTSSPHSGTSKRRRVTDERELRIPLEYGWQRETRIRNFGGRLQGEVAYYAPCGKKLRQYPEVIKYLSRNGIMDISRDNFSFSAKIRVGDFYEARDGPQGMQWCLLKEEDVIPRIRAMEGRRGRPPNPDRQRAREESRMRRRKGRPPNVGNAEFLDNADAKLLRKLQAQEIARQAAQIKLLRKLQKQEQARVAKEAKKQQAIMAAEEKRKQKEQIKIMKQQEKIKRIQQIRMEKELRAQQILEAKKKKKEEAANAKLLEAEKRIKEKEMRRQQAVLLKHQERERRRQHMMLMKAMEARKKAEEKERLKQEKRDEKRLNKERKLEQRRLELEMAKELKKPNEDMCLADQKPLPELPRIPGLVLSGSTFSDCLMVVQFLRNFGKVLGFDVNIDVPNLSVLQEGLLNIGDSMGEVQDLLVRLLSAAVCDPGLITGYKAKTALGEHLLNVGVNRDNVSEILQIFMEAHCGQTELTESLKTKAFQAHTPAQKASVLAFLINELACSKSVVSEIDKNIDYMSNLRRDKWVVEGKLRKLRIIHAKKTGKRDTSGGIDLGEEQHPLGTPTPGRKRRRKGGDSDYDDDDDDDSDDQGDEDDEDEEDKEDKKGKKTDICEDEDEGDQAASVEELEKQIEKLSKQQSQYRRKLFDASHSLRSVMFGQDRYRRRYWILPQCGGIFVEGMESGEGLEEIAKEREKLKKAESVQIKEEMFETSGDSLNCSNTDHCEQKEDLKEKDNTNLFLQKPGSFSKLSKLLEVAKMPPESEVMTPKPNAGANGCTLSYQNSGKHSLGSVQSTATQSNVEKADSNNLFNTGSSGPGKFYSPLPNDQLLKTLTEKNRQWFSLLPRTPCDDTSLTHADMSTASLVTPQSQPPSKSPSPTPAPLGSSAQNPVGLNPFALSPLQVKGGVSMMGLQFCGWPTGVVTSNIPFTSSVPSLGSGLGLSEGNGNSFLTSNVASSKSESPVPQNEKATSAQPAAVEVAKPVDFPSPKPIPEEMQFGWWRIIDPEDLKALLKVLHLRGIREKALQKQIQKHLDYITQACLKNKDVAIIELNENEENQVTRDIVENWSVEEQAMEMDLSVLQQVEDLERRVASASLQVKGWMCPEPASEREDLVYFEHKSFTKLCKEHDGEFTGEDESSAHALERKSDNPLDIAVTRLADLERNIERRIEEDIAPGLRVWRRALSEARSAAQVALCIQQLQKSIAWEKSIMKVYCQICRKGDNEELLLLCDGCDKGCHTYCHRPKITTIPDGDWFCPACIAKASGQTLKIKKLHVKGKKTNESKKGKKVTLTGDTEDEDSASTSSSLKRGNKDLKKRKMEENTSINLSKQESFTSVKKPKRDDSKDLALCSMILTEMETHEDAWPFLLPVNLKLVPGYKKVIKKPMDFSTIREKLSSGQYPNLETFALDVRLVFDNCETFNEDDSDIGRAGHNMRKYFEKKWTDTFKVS
#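 Multi-concentration screen (max 110 uM) measuring displacement of acetylated histone H3 peptide from BAZ2B by AlphaScreen, using 50 nM protein, 50 nM peptide and 10 ug/mL streptavidin donor plus Ni-chelate acceptor beads.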
# HP1b binding inh: HP1-beta chromodomain-methylated histone interaction inhibition; 390,000 tested, 0.56% active; P83916; AlphaScreen HP1-beta / biotin-H3K9me3 peptide binding; Potency, µM (series often up to 114 µM), inactives show at the top dose activity change, negative = inhibition, most hits filed as inhibitors; also: nearly all actives have a fitted effect of over 70% in size
#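 AlphaScreen: HP1-beta (50 nM) preformed 30 min with biotin-H3(1-18)K9me3 peptide (50 nM) in PBS pH 7.4, 0.01% Tween-20. Compound added for 30 min at RT, then streptavidin donor/nickel chelate acceptor beads (10 ug/mL) for 30 min.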
# Sfp PPTase inh: inhibitors of Bacillus subtilis Sfp phosphopantetheinyl transferase; Q9F4F7; Biochemical Sfp PPTase activity, qHTS; Potency, µM, for inactives: largest response in the series, negative = inhibition, usual class: inhibitors; 310,000 tested, 3.5% active;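 also: the enzyme is Sfp with the accession as filed and its product quenches rhodamine fluorescence; 0% = enzyme reaction without inhibitor and -100% = no enzyme wells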
#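 Buffer: 50 mM Hepes-Na pH 7.6, 10 mM MgCl2, 0.01% Nonidet P-40, 0.01% BSA. Enzyme 15 nM, pre-exposed to compound 15 min; substrates then added and fluorescence change tracked over 30 min.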
# The depositor's hits bear a star; ? = inconclusive; . = not tested or not shown; [ ] = another dose, or the depositor's remark. Calls follow the shape of the dose curve; as a rule, active = well fitted curve in the direction sought with a large enough effect; inconclusive = small, poorly fitted or top-dose-only effect, or another doubt; inactive = no such curve, though single readings can be large; an effect the other way counts as inactive or inconclusive. Potency is read from the fitted curve at half-maximal effect.
SMILES,G9a block,JMJD2A Tudor inh,BAZ2B inh,HP1b binding inh,Sfp PPTase inh
O=S(=O)(c1ccc(=S)[nH]c1)N1CCOCC1,?,11µM*,-5%,-19%,.
COC(=O)[C@@]1(Cc2ccccc2)[C@H]2C(=O)N(Cc3ccccc3)C(=O)[C@H]2[C@H]2CN(C)C(=NCc3ccccc3)N21,.,-16%,.,41%,.
Cc1ccc(OCC(=O)NNC(=O)C2CCN(c3nccc(C)n3)CC2)cc1,19%[0.501 µM],-14%,3%,11%,0%
C=CCn1c(-c2ccco2)n[nH]c1=S,?,10µM*,-5%,38%,-15%
CN(C)[C@@H]1C(=O)C(C(=O)NCN2CCCC2)=C(O)[C@@]2(O)C(=O)C3=C(O)c4c(O)cccc4[C@@](C)(O)C3CC12 (stereo not given in full),3.2µM*,.,1.3µM*,.,50µM*
COC(=O)C1Cc2c([nH]c3ccccc23)CN1C(C)=O (stereo not given),50µM*,-29%,-34%,-21%,-14%
Nn1c(SCC(=O)NC2CCS(=O)(=O)C2)nnc1-c1ccco1 (stereo not given),.,-2%,.,25%,.
COC(=O)CN1C(=S)N(C)C(=O)/C1=C/c1cccs1,-1%,-12%,-19%,34%,27%
O=C(Cn1c(=O)n(-c2ccccc2)c(=O)c2c3c(sc21)CCCC3)Nc1ccc(F)cc1,-7%[59 µM],-14%,-4%,9%,.
O=C(Nc1ccc(C(=O)N2CCC(O)(c3ccc(Cl)c(C(F)(F)F)c3)CC2)cc1)c1ccc(Br)o1,19%[2.33 µM],-35%,?,0%,.
CCOc1ccccc1NC(=O)CN1C(=O)C2(SCC(=O)N2c2ccc(C)cc2)c2ccccc21 (stereo not given),-6%[59 µM],-26%,1%[57.1 µM],2%,.
CC(=O)Nc1ccc([C@H]2[C@H](C)CC[C@H]3C(=O)N4[C@@H](CC[C@@H](C)[C@@H]4c4ccc(NC(C)=O)cc4)C(=O)N32)cc1,?,.,56µM*,.,21%
O=C(Cn1nnc(-c2ccc(F)cc2)n1)OCC(=O)c1ccccc1,?,-9%,-13%,38%,79µM*
O=S(=O)(c1ccccc1)n1nc(-c2ccc(Cl)cc2)nc1NCc1ccc(F)cc1,6%[59 µM],14%,13%,58%,.
NNC(=O)c1[nH]c2ccccc2c1-c1ccccc1,5%[12.7 µM],-25%,-30%,23%,-4%
Oc1ccc2ccccc2c1/C=N/c1nccs1,?,-13%[57.1 µM],?,-17%,?
CC(=O)N1CCCc2cc(S(=O)(=O)Nc3ccc(C)c(F)c3)ccc21,5%[59 µM],-1%,6%,30%,.
CCOC(=O)C1CCN(C(=O)/C=C/c2cccs2)CC1,-31%,-1%,-8%,?,22%
O=C(NCC1CCCO1)/C(=C\c1ccco1)NC(=O)c1ccc(Cl)cc1 (stereo not given),5%,-6%,-32%,53%,23%
O=C(/C=C/c1ccco1)NCCCN1CCOCC1,2%[12.7 µM],-5%,-17%,22%,5%
COc1ccc(OC)c(S(=O)(=O)Nc2ccc(-c3ccc4nncn4n3)cc2)c1,13µM*,-1%,0%,?,.
CCOC(=O)c1[nH]c(C)c(C(=O)OCC(=O)NCc2ccc(Cl)cc2)c1C,18%[12.7 µM],-5%,-8%,38%,.
CCc1nnc(NC(=O)CCC(=O)NCCc2ccccc2)s1,7%,-3%,-6%[57.1 µM],25%,6%
CN1/C(=C\C(=S)NC(=O)c2ccc([N+](=O)[O-])cc2)C(C)(C)c2ccccc21,45µM*,50µM*,?,?,?
CCCCC(=O)NC(c1cccc([N+](=O)[O-])c1)c1ccc2cccnc2c1O (stereo not given),.,32µM*,.,49%,.
SMILES,G9a block,JMJD2A Tudor inh,BAZ2B inh,HP1b binding inh,Sfp PPTase inh
C/C(=N\NC(=O)c1cc2ccccc2cc1O)c1ccccn1,.,18µM*,10µM*,20%[57 µM],13%
COc1cccc(C(=O)NCCS(=O)(=O)N2CC(C)CC(C)C2)c1 (stereo not given),25µM*,-6%,-1%,37%,.
COc1cccc(CN2CCC(n3nccc3NC(=O)CCCc3ccccc3)CC2)c1O,-8%,-27%,-19%,15%,21%
Cc1c(Cl)c(C(=O)NNC(=S)Nc2ccc(F)cc2)nn1C,.,-9%,13%,35%,13%
O=C1c2ccccc2C(O)(c2ncc[nH]2)N1C1CCCCC1 (stereo not given),20µM*,?,-7%,17%,-17%
COc1ccc(N2CCN(CCCNC(=O)Cn3c(=O)c4cccn4c4ccccc43)CC2)cc1,40µM*,-35%,?,?,12%
Cc1[nH]c2ccccc2c1Cc1nnc(SCc2ccccc2)o1,71µM*,?,?,-3%,-5%
c1cc2c(cnc3cscc32)s1,14µM*,-10%,-37%,41%,-15%
CN1CCN(C2=C(Cl)C(=O)N(C3CCCCC3)C2=O)CC1,40µM*,-18%,1%,36%,-1%
N=C1/C(=C\c2ccc(-c3cc(Cl)cc(Cl)c3)o2)C(=O)N=C2SC=C(c3ccccc3)N12,-8%,-19%,-1%,12%,-5%
CCN(CC)CCNC(=O)c1ccc2c(c1)NC(=O)C(CS(=O)(=O)Cc1cccc(Br)c1)N2 (stereo not given),?,-32%,-37%,-6%,.
Cc1c(NC(=O)CSc2nc3c(cnn3-c3ccccc3)c(=O)[nH]2)c(=O)n(-c2ccccc2)n1C,-2%[59 µM],13%,-3%,21%,14%
Cc1ccc(/C=N/N2CCN(Cc3ccc(C)cc3)CC2)cc1,?,?,35µM*,-4%,4%
O=C(NCC(=O)N(Cc1ccccc1)C(C(=O)NC1CCCC1)c1ccncc1)c1ccco1 (stereo not given),10µM*,-5%,10%,35%,-8%
CC1(OC(=O)c2ccc(Cl)nc2)C(=O)C=C2C=C3CCCN3C=C2C1=O (stereo not given),-32%[59 µM],45µM*,?,?,?
O=C(Cc1coc(-c2ccc(F)cc2)n1)Nc1ccccc1,?,-6%,11%,5%,-3%
COCCCn1c(=O)c2ccccc2c2ccccc2c1=O,65%[59 µM],25%,-29%,46%,18%
CC(C)C1N=C2c3ccccc3N=C(SCC(=O)NCc3ccccc3Cl)N2C1=O (stereo not given),6%[59 µM],-2%,-16%,11%,.
O=C(NCC(c1cccs1)N1CCOCC1)c1ccccc1NS(=O)(=O)c1ccc(Cl)cc1 (stereo not given),71µM*,-19%,-1%,12%,17%
CC(=O)C1=C(C)Nc2cc(C(F)(F)F)ccc2S1,22µM*,-22%,11%,-4%,56µM*
COC(=O)N/N=C(\C)c1ccc(-n2ccnc2)cc1,11%,9%,-7%,44%,12%
COC(=O)c1cc(-c2ccccc2)nc2nc(SC)[nH]c(=O)c12,11%,-7%,-23%,35%,7%
Cc1ccc(/C=C/C(=O)N2CCCC(C(N)=O)C2)o1 (stereo not given),56µM*,-2%,15%,14%,18µM*
CNC(=S)N1N=C(c2ccc(Br)cc2)CC1c1ccc(OC)cc1 (stereo not given),2.5µM*,2.5µM*,-34%,?,45µM*
CN1CCc2c(sc3c2c(=O)n(-c2ccccc2)c2n[nH]c(=S)n32)C1,5µM*,40µM*,-5%,34%,40µM*

# Assay outcomes (PubChem)
